Source: PubChem
SENP8 block-1 = inhibitors of human SENP8 protease; actives 0.64% (n = 360,000); AID 602440; inhibition, % at 20 µM; recombinant SENP8, Nedd8 substrate fluorescence; in the data active = inhibition mostly above about 40%, no sharp cut-off; inactive = mostly below about 27%
Target sequence (Q96LD8 whole entry, looked up): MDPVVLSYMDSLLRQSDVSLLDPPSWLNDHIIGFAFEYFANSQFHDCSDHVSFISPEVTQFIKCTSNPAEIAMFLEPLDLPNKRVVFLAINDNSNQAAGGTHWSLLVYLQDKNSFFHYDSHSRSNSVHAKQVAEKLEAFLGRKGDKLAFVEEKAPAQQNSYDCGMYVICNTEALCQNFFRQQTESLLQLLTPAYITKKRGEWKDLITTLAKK
SENP7 inh = SENP7 protease inhibition; Q9BQF6; recombinant SENP7, Z-RLRGG-aminoluciferin luminescence, 40 min; inhibition, % at 5 µM; actives 1.5% (n = 330,000);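 active = inhibition above about 50% at the single test dose, limit read from the data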;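 also: plate controls were DMSO with enzyme for no effect and no enzyme buffer wells for full effect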
Target sequence (Q9BQF6 706-1050 limits assumed): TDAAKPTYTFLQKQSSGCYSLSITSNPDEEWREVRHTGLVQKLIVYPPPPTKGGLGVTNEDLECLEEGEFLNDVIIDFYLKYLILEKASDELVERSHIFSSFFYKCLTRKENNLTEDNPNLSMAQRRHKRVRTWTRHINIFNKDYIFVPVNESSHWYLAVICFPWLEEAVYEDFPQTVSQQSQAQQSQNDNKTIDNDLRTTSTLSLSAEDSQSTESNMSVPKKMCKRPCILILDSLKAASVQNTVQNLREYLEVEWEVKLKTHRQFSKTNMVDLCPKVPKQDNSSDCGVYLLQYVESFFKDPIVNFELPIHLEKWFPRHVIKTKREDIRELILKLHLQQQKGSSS
SENP8 block-2 = SENP8 protease inhibition; AID 2540; actives 1.2% (n = 330,000); inhibition, % at 10 µM; Q96LD8; purified SENP8, Z-RLRGG-aminoluciferin cleavage, luminescence; in the data active = inhibition above about 50%
SENP6 inh = blocks the human protease SENP6; Q9GZR1; actives 1.8% (n = 330,000); AID 2599; Recombinant SENP6 catalytic domain, aminoluciferin luminescence; inhibition, % at 10 µM;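 active = inhibition above about 50% at the single tested dose, limit read from the data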;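 also: plate controls were DMSO wells with enzyme for no effect and DMSO wells lacking enzyme for full effect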
PPC-1+TRAIL kill = kills PPC-1 cancer cells in the presence of TRAIL. PPC-1 cells + TRAIL, ATPLite viability luminescence. cell killing (% activity), % at 4 µM or 5 µM. actives 0.41% (n = 220,000);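 active = cell killing above 50% in the first pass at 4 µM, then a duplicate retest at 5 µM averaging 50% or more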;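 also: plate controls were cells with TRAIL plus DMSO for no effect and medium-only wells lacking cells for full effect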
C8 TRAIL sens = caspase-8 TRAIL sensitization; NB7+C8 cells + TRAIL, ATPlite viability luminescence; inhibition (viability loss, TRAIL sensitization), % at 10 µM; actives 1% (n = 360,000); AID 624354;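 active = compounds causing at least 50% loss of cell viability in the single-dose screen, relative to plate controls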
SENP8 confirm = confirmation of human SENP8 protease inhibitors. actives 40% (n = 6,200). Recombinant SENP8, Z-RLRGG-aminoluciferin luminescence, 60 min. shares compounds with SENP7 inh. inhibition, % at 12.5 µM;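 active = mean inhibition across replicates above about 50%, limit read from the data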
SENP6 conf = human SENP6 inhibition, confirmed; shares compounds with SENP7 inh; recombinant SENP6, Z-RLRGG-aminoluciferin luminescence; inhibition, % at 12.5 µM; actives 58% (n = 6,200); AID 488915
SENP7 conf = confirmation of human SENP7 protease inhibitors; shares compounds with SENP7 inh; recombinant SENP7, Z-RLRGG-aminoluciferin luminescence, 40 min; inhibition, % at 12.5 µM; actives 69% (n = 6,200); AID 488917
Casp3 SENP sel = inhibits human caspase-3 in SENP selectivity test; purified caspase-3, Z-DEVD-aminoluciferin luminescence, 60 min; inhibition, % at 12.5 µM; shares compounds with SENP7 inh; actives 60% (n = 6,200);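 active = mean inhibition above about 50%, limit read from the data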;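 also: plate controls were enzyme with DMSO for no effect and wells without caspase-3 for full effect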
SENP luc ctr = interferes with luciferase luminescence in SENP counter-screen; shares compounds with SENP7 inh; Pre-incubated SENP8/Z-RLRGG-aminoluciferin, luciferase luminescence interference; inhibition, % at 12.5 µM; actives 39% (n = 6,200); AID 488919;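 active = mean inhibition above about 50% when retested at one dose, limit read from the data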;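 also: plate controls were DMSO wells with completed reaction for no effect and substrate without enzyme for full effect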
* hit, by the source's call; i = inactive; · = not tested or not shown. Compounds with a hit are over-represented: about 3% of the library has one in this group of screens.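 The calls were made as follows, unless noted: active = mean inhibition above about 50% in the one-dose retest (limit read from the data); inactive = the rest.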

SMILES	SENP8 block-1	SENP7 inh	SENP8 block-2	SENP6 inh	PPC-1+TRAIL kill	C8 TRAIL sens	SENP8 confirm	SENP6 conf	SENP7 conf	Casp3 SENP sel	SENP luc ctr
CC(Sc1nnc(C2CC2)n1C1CC1)C(=O)NC1(C#N)CCCCC1 (stereo unspecified)	14	2	6	13	·	0	·	·	·	·	·
Cc1nn(CCCC(=O)NCc2ccc(F)cc2)c(=O)c2nccn12	3	-1	-3	0	·	-10	·	·	·	·	·
O=C(Nc1sc2c(c1C(=O)O)CCCCC2)c1ccco1	-134	88*	93*	97*	37	33	96*	97*	101*	96*	95*
O=C(Nc1nc2ccccc2[nH]1)Nc1ccccc1F	15	40	39	60*	·	18	14	54*	38	31	5
C=CCN1C=CC(=O)[C@@H](OC(=O)Nc2ccc(Br)cc2)[C@H]1c1ccccc1Br	-41	·	·	·	·	-2	·	·	·	·	·
Cc1ccccc1C(=O)O/N=C(\N)c1ccc([N+](=O)[O-])cc1	12	-7	1	2	·	-15	·	·	·	·	·
O=C(N/N=C/c1ccc(OC(=O)c2ccccc2Cl)cc1)c1ccccn1	-7	71*	5	4	·	26	12	11	15	29	10
Cn1c(CC(=O)Nc2ccccc2F)nnc1SCC(=O)Nc1nccs1	13	-6	2	-2	·	3	·	·	·	·	·
O=C(Nc1ccc(Cl)cc1)c1nc[nH]c1C(=O)N1CCN(c2ccccc2)CC1	13	-11	-4	-7	·	0	·	·	·	·	·
CCOC(=O)Nc1ccc2c(CNC(C)c3ccccc3OC)cc(=O)oc2c1 (stereo unspecified)	-201	1	0	26	·	5	·	·	·	·	·
O=C(c1cc(-c2cccc(O)c2)on1)N1CCOCC1	15	47	26	63*	28	-12	48	42	70*	78*	59*
O=C(/C=C/c1cccc(Cl)c1Cl)OCC(=O)N1CCOCC1	7	0	4	-1	·	2	·	·	·	·	·
COc1ccc(/C=C(\NC(=O)c2ccc(C)cc2)C(=O)Nc2ccc(C(=O)O)cc2)cc1	12	-4	-12	-16	·	-7	·	·	·	·	·
COc1nsnc1NS(=O)(=O)c1ccc(NC(=S)NC(=O)c2cccnc2)cc1	16	30	24	54*	-10	13	55*	51*	82*	84*	55*
O=C(COC(=O)c1ccco1)NCc1ccc2c(c1)OCO2	10	5	-3	58*	6	5	-4	-6	-8	2	-3
CN(C)c1ccc(N=Nc2ccccc2Br)cc1	35	99*	93*	96*	·	55*	87*	94*	91*	90*	57*
COc1cccc(-c2noc(-c3cccnc3)n2)c1	6	79*	58*	81*	15	40	26	68*	91*	84*	52*
O=c1[nH]c2ccccc2nc1/C=C/c1ccccc1	-395	56*	56*	10	18	34	14	27	49	42	16
COc1ccc(-c2nc3ccccn3c2Cl)cc1	-263	100*	96*	97*	·	72*	5	99*	103*	98*	97*
O=C(CNc1cccc2ccccc12)N/N=C/c1ccc([N+](=O)[O-])cc1	-105	30	18	74*	9	29	11	7	8	4	2
COc1cccc(C=Nc2cccc3c(=O)[nH][nH]c(=O)c23)c1O	-36	93*	65*	67*	11	45	10	15	9	30	15
O=C(O)C1CC(c2ccccc2)=NO1 (stereo unspecified)	5	95*	1	0	12	-3	6	7	8	2	2
Cc1ccccc1-c1nnc(-c2ccccc2)o1	17	83*	83*	87*	34	21	78*	88*	98*	84*	74*
COc1ccc(C=C2C(=O)OC(C)(C)OC2=O)cc1OC	5	-5	-9	-11	9	7	·	·	·	·	·
O=C(OCCN1CCOCC1)c1ccc(Cl)cc1Cl	25	1	4	6	·	4	·	·	·	·	·
SMILES	SENP8 block-1	SENP7 inh	SENP8 block-2	SENP6 inh	PPC-1+TRAIL kill	C8 TRAIL sens	SENP8 confirm	SENP6 conf	SENP7 conf	Casp3 SENP sel	SENP luc ctr
CCN(CC)CCNC(Cc1ccccc1)c1cccc(OC)c1 (stereo unspecified)	6	·	·	·	·	-10	·	·	·	·	·
COc1cccc(-c2nc3ccccc3s2)c1	-14	96*	95*	92*	36	39	96*	98*	102*	95*	95*
CCC(CC)CN1CCN=C1N(C)C	22	6	6	2	·	-5	·	·	·	·	·
CCOC(=O)C1=CNS(=O)(=O)NC1c1ccc(OC(C)=O)cc1 (stereo unspecified)	-148	9	·	·	·	-16	·	·	·	·	·
NC(=O)c1ccccc1NC(=O)c1ccc2ccccc2c1	0	90*	79*	96*	·	59*	51*	82*	98*	81*	59*
NC(=O)COc1ccc2cc(-c3ccccc3)c(=O)oc2c1	-415	5	-19	-8	·	-6	·	·	·	·	·
CN(C)c1ccc(C(=O)Nc2nc3c(s2)CCCC3)cc1	-397	98*	94*	95*	39	55*	14	69*	82*	58*	38
Cc1cccc(C(=O)Nc2cccc3cccnc23)c1	14	21	1	45	·	13	·	·	·	·	·
COc1cc(/C=C2\CC/C(=C\c3cc(OC)c(OC)c(OC)c3)C2=O)cc(OC)c1OC	-28	-3	0	3	0	12	·	·	·	·	·
CC(OC(=O)C1CC1)C(=O)Nc1cccc(S(=O)(=O)N2CCOCC2)c1 (stereo unspecified)	3	4	-1	7	·	-6	·	·	·	·	·
CC(C)(C)c1ccc(/C=C/C(=O)Nc2nncs2)cc1	4	79*	28	47	28	31	25	25	5	18	13
CCOc1ccc(C(=O)Nc2cc(NC(=O)c3ccc(OCC)c(Cl)c3)cc(C(=O)O)c2)cc1Cl	3	5	3	-7	4	-1	·	·	·	·	·
O=C(NCc1ccccc1)C(c1ccc(F)cc1)N1CCN(c2ccccc2F)CC1 (stereo unspecified)	22	·	·	·	·	-14	·	·	·	·	·
Clc1ccc(-c2nnc(-c3ccccc3Cl)o2)cc1	6	87*	50*	83*	24	47	4	45	52*	39	23
